Assay results as given in paper PMC7862700, “An all-to-all approach to the identification of sequence-specific readers for epigenetic DNA modifications on cytosine”.

Tests used:
Assay in all cases: DAPPL (digital affinity profiling via proximity ligation, sequencing); 10 mM Tris-HCl pH 7.5, 50 mM NaCl, 1 mM DTT, 4% glycerol, room temperature, 30 min; GST-TFs on glutathione beads, 16-mer random dsDNA library, 0.1% formaldehyde crosslink after washing; high values mean tight binding
[1] = target: T1, FLI1 (Homo sapiens, UniProt Q01543 1-452); conditions: protein: recombinant; tags: N-terminal GST; dsDNA, one strand shown
T1 sequence: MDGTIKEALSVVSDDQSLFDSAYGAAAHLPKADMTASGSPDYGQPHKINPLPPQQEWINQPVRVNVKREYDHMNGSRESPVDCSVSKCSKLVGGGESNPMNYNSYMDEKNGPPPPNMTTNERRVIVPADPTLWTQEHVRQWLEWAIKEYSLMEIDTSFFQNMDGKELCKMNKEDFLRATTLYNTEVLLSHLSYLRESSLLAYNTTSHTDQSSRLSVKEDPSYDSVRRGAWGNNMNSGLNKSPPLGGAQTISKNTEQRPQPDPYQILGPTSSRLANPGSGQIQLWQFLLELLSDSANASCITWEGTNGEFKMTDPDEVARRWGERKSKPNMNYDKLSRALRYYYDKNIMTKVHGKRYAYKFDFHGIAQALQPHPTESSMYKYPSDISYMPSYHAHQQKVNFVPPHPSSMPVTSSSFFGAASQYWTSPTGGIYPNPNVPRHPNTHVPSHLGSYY
Method in brief: (§1)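 A tag-only sample was pooled with DNA-barcoded human transcription factors that had been expressed in yeast as GST fusions and captured on glutathione beads. The pools were incubated for 30 min at room temperature with 200 nmole of a random double-stranded 16-mer DNA library in Tris/NaCl/DTT/glycerol buffer, then washed, crosslinked with 0.1% formaldehyde, proximity-ligated (BsaI/T4 ligase, 1 h, 37 °C), PCR-amplified and sequenced on an Illumina NextSeq500. Binding signal is each hexamer's read frequency for a factor divided by its frequency for the tag-only sample.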

[2] = target: T2, ELK1 (Homo sapiens, UniProt P19419 1-428); conditions: protein: recombinant; tags: N-terminal GST; dsDNA, one strand shown
T2 sequence: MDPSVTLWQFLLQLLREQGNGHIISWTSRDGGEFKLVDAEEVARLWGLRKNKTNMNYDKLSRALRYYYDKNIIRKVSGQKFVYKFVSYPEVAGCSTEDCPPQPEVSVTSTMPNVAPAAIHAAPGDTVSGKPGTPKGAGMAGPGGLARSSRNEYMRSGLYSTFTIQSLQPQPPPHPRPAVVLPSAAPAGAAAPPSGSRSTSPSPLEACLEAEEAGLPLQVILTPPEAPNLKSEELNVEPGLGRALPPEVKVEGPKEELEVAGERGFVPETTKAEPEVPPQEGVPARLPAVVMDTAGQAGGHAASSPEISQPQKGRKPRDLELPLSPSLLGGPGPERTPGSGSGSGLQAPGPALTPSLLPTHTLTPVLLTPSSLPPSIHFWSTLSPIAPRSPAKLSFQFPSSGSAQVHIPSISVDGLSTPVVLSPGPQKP
Method in brief: as §1

[3] = target: T3, GABPA (Homo sapiens, UniProt Q06546 1-454); conditions: protein: recombinant; tags: N-terminal GST; dsDNA, one strand shown
T3 sequence: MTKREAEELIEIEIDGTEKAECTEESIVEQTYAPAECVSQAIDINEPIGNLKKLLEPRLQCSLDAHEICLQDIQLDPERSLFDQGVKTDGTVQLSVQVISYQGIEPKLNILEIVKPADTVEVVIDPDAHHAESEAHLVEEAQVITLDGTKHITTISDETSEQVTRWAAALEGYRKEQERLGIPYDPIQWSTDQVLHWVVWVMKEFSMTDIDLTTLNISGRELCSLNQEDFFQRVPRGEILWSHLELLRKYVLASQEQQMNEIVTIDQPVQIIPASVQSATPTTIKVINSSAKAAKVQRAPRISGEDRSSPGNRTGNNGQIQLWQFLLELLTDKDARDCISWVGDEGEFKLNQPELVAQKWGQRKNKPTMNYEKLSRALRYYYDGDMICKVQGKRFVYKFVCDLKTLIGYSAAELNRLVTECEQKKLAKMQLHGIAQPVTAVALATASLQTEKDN
Method in brief: as §1

[4] = target: T4, ERG (Homo sapiens, UniProt P11308 1-479); conditions: protein: recombinant; tags: N-terminal GST; dsDNA, one strand shown
T4 sequence: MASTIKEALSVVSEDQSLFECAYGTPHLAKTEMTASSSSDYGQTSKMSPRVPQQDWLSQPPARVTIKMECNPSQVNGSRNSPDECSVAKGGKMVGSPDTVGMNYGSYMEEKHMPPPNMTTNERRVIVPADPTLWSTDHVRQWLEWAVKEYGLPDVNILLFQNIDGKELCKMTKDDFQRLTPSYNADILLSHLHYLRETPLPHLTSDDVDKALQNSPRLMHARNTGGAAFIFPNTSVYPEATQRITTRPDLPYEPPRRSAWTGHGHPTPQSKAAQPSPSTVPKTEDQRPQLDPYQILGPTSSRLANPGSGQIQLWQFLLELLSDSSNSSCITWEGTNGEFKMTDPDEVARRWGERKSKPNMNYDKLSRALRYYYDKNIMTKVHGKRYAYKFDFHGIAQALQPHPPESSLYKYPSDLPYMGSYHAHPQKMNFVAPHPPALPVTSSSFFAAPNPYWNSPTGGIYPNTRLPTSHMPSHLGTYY
Method in brief: as §1

[5] = target: ELF1 (Homo sapiens, UniProt P32519 1-619); conditions: protein: recombinant; tags: N-terminal GST; dsDNA, one strand shown
Chain of ELF1 (P32519 whole entry): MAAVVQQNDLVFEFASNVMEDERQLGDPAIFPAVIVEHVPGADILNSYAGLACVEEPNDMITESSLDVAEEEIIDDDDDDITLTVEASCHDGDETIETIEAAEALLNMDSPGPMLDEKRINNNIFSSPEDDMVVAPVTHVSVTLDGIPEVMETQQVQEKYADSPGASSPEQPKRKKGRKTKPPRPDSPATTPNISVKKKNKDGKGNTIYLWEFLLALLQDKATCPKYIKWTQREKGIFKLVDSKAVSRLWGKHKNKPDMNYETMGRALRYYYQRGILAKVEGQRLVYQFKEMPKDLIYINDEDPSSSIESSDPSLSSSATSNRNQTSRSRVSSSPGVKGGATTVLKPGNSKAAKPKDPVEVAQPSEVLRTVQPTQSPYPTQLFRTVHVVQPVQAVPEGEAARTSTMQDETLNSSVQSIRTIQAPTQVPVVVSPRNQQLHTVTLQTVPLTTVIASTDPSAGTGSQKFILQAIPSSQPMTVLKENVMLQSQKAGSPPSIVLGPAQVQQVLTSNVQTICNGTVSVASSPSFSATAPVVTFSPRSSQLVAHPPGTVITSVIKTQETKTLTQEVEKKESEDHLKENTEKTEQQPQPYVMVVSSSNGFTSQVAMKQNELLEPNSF
Method in brief: as §1

[6] = target: T5, EHF (Homo sapiens, UniProt Q9NZC4 1-300); conditions: protein: recombinant; tags: N-terminal GST; dsDNA, one strand shown
T5 sequence: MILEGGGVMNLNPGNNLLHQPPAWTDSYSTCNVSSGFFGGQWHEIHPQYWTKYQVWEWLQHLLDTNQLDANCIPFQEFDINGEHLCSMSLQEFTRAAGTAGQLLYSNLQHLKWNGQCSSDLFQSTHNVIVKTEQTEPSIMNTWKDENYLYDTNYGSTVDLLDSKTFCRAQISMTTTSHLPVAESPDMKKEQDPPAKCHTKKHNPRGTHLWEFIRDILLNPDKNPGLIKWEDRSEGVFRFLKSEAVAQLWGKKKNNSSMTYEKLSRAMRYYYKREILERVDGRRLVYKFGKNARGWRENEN
Method in brief: as §1

[7] = target: SPI1 (Homo sapiens, UniProt P17947 1-270); conditions: protein: recombinant; tags: N-terminal GST; dsDNA, one strand shown
Method in brief: as §1

[8] = target: T6, ELK3 (Homo sapiens, UniProt P41970 1-407); conditions: protein: recombinant; tags: N-terminal GST; dsDNA, one strand shown
T6 sequence: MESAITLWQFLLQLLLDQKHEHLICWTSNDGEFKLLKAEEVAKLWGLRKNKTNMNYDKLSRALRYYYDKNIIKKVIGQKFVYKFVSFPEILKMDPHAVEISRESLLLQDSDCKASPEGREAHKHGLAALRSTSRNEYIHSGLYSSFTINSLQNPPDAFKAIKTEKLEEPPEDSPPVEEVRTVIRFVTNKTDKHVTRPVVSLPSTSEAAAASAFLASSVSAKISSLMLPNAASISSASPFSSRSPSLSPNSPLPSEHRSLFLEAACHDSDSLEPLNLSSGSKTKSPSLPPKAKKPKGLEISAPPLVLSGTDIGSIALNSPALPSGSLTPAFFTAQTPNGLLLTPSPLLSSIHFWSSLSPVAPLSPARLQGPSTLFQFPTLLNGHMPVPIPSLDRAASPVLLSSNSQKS
Method in brief: as §1

[9] = target: T7, FEV (Homo sapiens, UniProt Q99581 1-238); conditions: protein: recombinant; tags: N-terminal GST; dsDNA, one strand shown
T7 sequence: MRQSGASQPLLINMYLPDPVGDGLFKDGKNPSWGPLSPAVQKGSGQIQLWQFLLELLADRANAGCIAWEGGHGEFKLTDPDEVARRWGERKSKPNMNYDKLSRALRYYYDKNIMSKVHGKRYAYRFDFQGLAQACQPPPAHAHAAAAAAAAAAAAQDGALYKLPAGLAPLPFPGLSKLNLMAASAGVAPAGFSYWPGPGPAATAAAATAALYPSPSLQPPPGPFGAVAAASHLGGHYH
Method in brief: as §1

[10] = target: ETV5 (Homo sapiens, UniProt P41161 1-510); conditions: protein: recombinant; tags: N-terminal GST; dsDNA, one strand shown
Chain of ETV5 (P41161 whole entry): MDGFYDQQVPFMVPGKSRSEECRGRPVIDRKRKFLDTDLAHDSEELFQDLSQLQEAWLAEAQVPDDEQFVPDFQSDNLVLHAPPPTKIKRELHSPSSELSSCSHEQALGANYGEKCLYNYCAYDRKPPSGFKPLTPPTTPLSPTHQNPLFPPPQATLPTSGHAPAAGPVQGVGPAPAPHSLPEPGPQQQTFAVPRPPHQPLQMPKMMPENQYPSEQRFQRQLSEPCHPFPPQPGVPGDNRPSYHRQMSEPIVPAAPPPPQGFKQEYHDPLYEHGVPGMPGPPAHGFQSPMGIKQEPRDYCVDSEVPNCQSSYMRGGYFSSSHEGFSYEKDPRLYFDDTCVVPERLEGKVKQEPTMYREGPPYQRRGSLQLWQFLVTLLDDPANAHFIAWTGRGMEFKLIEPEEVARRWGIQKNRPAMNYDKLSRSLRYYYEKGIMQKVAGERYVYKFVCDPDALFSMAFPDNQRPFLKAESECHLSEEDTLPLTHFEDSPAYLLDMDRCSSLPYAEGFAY
Method in brief: as §1

[11] = target: HSF1 (Homo sapiens, UniProt Q00613 1-529); conditions: protein: recombinant; tags: N-terminal GST; chain copies: 3; dsDNA, one strand shown
Chain of HSF1 (Q00613 whole entry): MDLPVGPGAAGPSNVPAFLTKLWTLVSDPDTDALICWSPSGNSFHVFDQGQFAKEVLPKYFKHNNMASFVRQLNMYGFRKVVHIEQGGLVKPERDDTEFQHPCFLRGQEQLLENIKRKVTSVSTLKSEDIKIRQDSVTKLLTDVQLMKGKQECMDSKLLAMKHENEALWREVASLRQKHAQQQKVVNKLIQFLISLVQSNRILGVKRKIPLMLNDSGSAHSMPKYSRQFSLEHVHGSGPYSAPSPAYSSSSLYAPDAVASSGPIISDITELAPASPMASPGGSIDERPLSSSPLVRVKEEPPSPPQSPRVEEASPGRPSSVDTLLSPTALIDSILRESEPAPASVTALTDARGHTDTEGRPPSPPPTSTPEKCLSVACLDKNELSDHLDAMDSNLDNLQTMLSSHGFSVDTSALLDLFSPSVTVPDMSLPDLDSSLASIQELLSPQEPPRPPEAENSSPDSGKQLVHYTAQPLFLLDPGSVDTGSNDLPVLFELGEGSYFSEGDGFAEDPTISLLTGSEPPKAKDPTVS
Method in brief: as §1

[12] = target: T8, SPIC (Homo sapiens, UniProt Q8N5J4 1-248); conditions: protein: recombinant; tags: N-terminal GST; dsDNA, one strand shown
T8 sequence: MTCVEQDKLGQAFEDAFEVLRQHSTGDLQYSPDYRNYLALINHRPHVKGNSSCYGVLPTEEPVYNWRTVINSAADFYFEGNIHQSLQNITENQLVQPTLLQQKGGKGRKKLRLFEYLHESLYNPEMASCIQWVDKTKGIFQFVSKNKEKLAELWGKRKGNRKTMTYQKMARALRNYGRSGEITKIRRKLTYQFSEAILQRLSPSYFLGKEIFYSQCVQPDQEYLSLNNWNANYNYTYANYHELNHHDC
Method in brief: as §1

[13] = target: ELF4 (Homo sapiens, UniProt Q99607 1-663); conditions: protein: recombinant; tags: N-terminal GST; dsDNA, one strand shown
Chain of ELF4 (Q99607 whole entry): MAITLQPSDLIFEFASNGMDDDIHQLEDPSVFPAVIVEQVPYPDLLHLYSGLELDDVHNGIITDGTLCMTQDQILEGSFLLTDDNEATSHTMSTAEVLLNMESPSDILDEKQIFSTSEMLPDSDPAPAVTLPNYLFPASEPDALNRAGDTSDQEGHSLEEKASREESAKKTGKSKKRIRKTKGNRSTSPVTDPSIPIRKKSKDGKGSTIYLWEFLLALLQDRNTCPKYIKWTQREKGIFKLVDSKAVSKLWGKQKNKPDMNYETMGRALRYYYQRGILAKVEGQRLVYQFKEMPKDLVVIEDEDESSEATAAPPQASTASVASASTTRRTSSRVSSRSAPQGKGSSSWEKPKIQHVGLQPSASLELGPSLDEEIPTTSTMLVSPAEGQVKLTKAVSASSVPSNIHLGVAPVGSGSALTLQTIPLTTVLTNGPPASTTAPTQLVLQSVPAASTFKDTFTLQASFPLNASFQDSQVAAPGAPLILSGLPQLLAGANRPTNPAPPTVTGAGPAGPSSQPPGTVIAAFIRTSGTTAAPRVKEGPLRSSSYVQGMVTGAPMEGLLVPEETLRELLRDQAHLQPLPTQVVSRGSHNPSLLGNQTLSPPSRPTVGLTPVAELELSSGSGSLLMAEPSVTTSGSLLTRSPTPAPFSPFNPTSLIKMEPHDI
Method in brief: as §1

[14] = target: T9, ELK4 (Homo sapiens, UniProt P28324-2 1-405); conditions: protein: recombinant; tags: N-terminal GST; dsDNA, one strand shown
T9 sequence: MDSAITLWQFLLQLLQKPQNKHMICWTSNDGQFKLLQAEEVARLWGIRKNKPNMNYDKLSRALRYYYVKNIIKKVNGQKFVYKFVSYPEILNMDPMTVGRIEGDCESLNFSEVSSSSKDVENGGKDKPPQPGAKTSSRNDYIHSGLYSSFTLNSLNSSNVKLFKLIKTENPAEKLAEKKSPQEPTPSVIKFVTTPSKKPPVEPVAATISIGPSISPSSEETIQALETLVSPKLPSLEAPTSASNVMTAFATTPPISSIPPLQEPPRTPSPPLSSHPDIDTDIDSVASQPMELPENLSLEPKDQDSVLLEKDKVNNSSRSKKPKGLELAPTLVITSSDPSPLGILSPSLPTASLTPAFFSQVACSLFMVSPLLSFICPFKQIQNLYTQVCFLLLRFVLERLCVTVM
Method in brief: as §1

[15] = target: T10, ETV2 (Homo sapiens, UniProt O00321 1-342); conditions: protein: recombinant; tags: N-terminal GST; dsDNA, one strand shown
T10 sequence: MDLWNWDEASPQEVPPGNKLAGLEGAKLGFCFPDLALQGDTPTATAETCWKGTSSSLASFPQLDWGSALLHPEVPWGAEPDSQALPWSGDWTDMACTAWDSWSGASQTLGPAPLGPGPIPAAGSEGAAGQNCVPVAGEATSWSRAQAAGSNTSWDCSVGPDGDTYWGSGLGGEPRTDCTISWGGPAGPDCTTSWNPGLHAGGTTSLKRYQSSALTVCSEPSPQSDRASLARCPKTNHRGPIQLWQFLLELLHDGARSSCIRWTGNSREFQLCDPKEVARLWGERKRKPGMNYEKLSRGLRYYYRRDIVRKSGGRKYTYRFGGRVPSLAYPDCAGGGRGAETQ
Method in brief: as §1

[16] = target: T11, ELF3 (Homo sapiens, UniProt P78545 1-371); conditions: protein: recombinant; tags: N-terminal GST; dsDNA, one strand shown
T11 sequence: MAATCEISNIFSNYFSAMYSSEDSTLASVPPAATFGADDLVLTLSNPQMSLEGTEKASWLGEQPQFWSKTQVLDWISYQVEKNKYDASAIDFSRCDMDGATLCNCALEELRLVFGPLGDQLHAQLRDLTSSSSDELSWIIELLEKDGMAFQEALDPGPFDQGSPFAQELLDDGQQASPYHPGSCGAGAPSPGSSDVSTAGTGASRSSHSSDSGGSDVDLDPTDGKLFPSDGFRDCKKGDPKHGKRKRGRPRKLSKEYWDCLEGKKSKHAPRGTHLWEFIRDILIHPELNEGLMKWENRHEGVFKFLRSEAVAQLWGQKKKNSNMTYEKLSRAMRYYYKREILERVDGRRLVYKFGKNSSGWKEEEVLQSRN
Method in brief: as §1

[17] = target: CRX (Homo sapiens, UniProt O43186 1-299); conditions: protein: recombinant; tags: N-terminal GST; dsDNA, one strand shown
Chain of CRX (O43186 whole entry): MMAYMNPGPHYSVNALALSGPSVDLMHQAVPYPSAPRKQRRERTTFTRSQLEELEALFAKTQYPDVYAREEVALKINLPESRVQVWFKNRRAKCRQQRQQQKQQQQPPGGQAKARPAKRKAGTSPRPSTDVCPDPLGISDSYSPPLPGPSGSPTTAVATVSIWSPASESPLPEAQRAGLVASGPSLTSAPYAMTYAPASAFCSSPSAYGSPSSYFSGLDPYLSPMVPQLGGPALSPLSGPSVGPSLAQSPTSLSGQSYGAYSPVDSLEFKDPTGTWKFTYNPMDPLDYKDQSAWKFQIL
Method in brief: as §1

[18] = target: ETV1 (Homo sapiens, UniProt P50549 1-477); conditions: protein: recombinant; tags: N-terminal GST; dsDNA, one strand shown
Chain of ETV1 (P50549 whole entry): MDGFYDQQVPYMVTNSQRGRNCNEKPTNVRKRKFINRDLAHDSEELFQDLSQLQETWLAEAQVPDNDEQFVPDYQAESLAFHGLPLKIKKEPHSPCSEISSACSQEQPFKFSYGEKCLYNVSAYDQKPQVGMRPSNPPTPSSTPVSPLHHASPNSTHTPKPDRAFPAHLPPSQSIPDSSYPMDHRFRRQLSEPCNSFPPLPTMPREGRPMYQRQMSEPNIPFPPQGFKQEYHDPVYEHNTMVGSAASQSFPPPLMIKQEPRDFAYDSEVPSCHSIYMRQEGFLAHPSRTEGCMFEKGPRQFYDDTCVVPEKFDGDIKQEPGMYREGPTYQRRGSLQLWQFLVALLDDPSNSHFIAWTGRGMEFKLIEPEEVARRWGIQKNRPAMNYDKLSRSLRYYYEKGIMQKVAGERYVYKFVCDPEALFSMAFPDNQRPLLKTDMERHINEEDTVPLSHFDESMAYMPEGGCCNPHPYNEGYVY
Method in brief: as §1

In the case of AAGCAG, the binding signal [1] is reported as 1.1 fold enrichment (6-mer frequency, TF over GST control), the binding signal [2] is reported as 1.14 fold enrichment (6-mer frequency, TF over GST control) and the binding signal [3] is reported as 1.13 fold enrichment (6-mer frequency, TF over GST control). For the same sequence, the binding signal [4] was 1.11 fold enrichment (6-mer frequency, TF over GST control), the binding signal [5] was 1.12 fold enrichment (6-mer frequency, TF over GST control) and the binding signal [6] was 1.12 fold enrichment (6-mer frequency, TF over GST control). The binding signal [7] was 1.24 fold enrichment (6-mer frequency, TF over GST control), the binding signal [8] was 1.23 fold enrichment (6-mer frequency, TF over GST control) and the binding signal [9] was 1.09 fold enrichment (6-mer frequency, TF over GST control). For the same sequence, the binding signal [10] was 1.18 fold enrichment (6-mer frequency, TF over GST control), the binding signal [11] was 1.05 fold enrichment (6-mer frequency, TF over GST control) and the binding signal [12] was 1.09 fold enrichment (6-mer frequency, TF over GST control). The binding signal [13] was 1.12 fold enrichment (6-mer frequency, TF over GST control), the binding signal [14] was 1.06 fold enrichment (6-mer frequency, TF over GST control) and the binding signal [15] was 1.13 fold enrichment (6-mer frequency, TF over GST control). For the same sequence, the binding signal [16] was 1.04 fold enrichment (6-mer frequency, TF over GST control), the binding signal [17] was 1.11 fold enrichment (6-mer frequency, TF over GST control) and the binding signal [18] was 1.19 fold enrichment (6-mer frequency, TF over GST control).
